Unmarked numbers belong to inactive results. The source made the active and inactive calls.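 Rule for the calls: active = AC50 at most tenfold above the top tested concentration; inconclusive = flat fit with 30 to 70% activity, or a poor fit; inactive = AC50 over tenfold above the top dose.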
Assay: inhibition of yeast nuclear histone deacetylase activity – cell lysate, fluorescence, yeast nuclear extract, mechanism study for Sdo1 growth activator project, dose response (AID 463208)
Settings: yeast nuclear extract HDAC activity, fluorogenic substrate

| SMILES | AC50 |
| --- | --- |
| O=C(CCSc1nc(-c2ccco2)cc(C(F)(F)F)n1)NCCc1cccs1 | > 50 µM |
| CSCC[C@H](NC(=O)OC(C)(C)C)c1nnc(SCC(N)=O)o1 | > 50 µM |
| Cc1ccc(NC(=O)c2ccc(NCC3CCCO3)c([N+](=O)[O-])c2)cc1 (stereo not drawn) | > 50 µM |
| COc1ccc(-c2nc3ccccc3s2)cc1NC(=O)c1ccc(Br)o1 | > 50 µM |
| CC(/C=C/C(=O)NO)=C\[C@@H](C)C(=O)c1ccc(N(C)C)cc1 | < 0.00075 µM (active) |
| O=C(C(c1ccccc1)c1ccccc1)N(Cc1ccco1)C1CCS(=O)(=O)C1 (stereo not drawn) | > 50 µM |
| O=C(O)CCCn1nc(C(F)(F)F)c2c1CCCCC2 | > 50 µM |
| Cc1ccc2c(CC(=O)NNC(=O)c3ccccc3)coc2c1 | > 50 µM |
| Cc1c(/C=N/NC(=O)c2ccc(F)cc2)cnn1C | > 50 µM |
| O=C(COC(=O)Cc1cccs1)Nc1ccccc1 | > 50 µM |
| Cc1nn(-c2ccccc2)c(C)c1NC(=O)c1cccs1 | > 50 µM |
| COc1cc(/C=N/NC(=O)CCC(=O)NCc2ccccc2)cc(OC)c1OC | > 50 µM |
| CC(C(=O)Nc1ccccc1)N1C(=O)c2ccccc2C1=O (stereo not drawn) | > 50 µM |
| Cc1sc(NC(=O)c2ccnn2C)c(C#N)c1-c1ccccc1 | > 50 µM |
| Cc1nc(CS(=O)(=O)c2ccccc2)cc(N2CCOCC2)n1 | > 50 µM |
| O=C(Nc1cccc(Cl)c1)c1ccc(NCC2CCCO2)c([N+](=O)[O-])c1 (stereo not drawn) | > 50 µM |
| O=C(Nc1ccccc1)c1ccc(NCC2CCCO2)c([N+](=O)[O-])c1 (stereo not drawn) | > 50 µM |
| CCOc1cccc(C(=O)NC(=S)NCc2cccnc2)c1 | > 50 µM |
| Cc1ccc(Cn2c(Sc3nccc(C)n3)nc3c2c(=O)[nH]c(=O)n3C)cc1 | > 50 µM |
| O=C(C(c1ccccc1)c1ccccc1)N(Cc1cccs1)C1CCS(=O)(=O)C1 (stereo not drawn) | > 50 µM |
| O=C(CSc1nc(-c2ccco2)cc(C(F)(F)F)n1)NCc1cccs1 | > 50 µM |
| CC(C(=O)Nc1cccnc1)N1C(=O)c2ccccc2C1=O (stereo not drawn) | > 50 µM |
| CCOC(=O)/C=C1\SCC(=O)N1CC(=O)NC1CCCCC1 | > 50 µM |
